PME-1 inh: PME-1 inhibitors via competitive probe labeling, primary screen, biochemical, fluorescence polarization, FP-Rh probe, HTS; Protein phosphatase methylesterase 1 (Homo sapiens), Q9Y570; recombinant PME-1; inhibition, % at 5.9 µM; hit rate 0.53% among 320,000; AID 2130, 2009;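 active = inhibition above the campaign mean of all compounds plus 3 SD, cut at about 26% in these data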;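 also: competitive labeling of PME-1 active site by serine hydrolase directed probe; inhibitors block probe labeling so polarization falls and inhibition rises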
GSTO1 inh: inhibitors of recombinant GSTO1, primary screen, counter-screen for RBBP9 inhibitor project, biochemical, fluorescence polarization. hit rate 1.1% among 300,000. inhibition, % at 5.96 µM. Glutathione S-transferase omega-1 (Homo sapiens), P78417. activity-based probe fluorescence polarization;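 active = inhibition above the campaign mean inhibition plus 3 SD, cut at about 35% in these data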
Target sequence (P78417 whole entry, looked up): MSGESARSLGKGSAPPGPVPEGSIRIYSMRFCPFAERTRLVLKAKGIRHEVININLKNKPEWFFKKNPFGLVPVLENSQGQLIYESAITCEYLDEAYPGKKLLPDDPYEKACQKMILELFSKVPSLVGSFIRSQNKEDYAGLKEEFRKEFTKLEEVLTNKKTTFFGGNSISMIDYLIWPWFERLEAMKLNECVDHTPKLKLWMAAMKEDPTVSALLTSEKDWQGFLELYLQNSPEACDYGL
PAD4 inh: human PAD4 inhibitors, primary screen, biochemical, fluorescence polarization, 1536-well format | recombinant PAD4, RCA probe fluorescence polarization | inhibition, % at 6.36 µM | hit rate 0.41% among 330,000 | AID 485272, 2010;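 active = percent inhibition above a cutoff equal to the mean of all tested compounds plus 3 SD, cut at about 15% in these data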
Fam108B inh: mouse Fam108B serine hydrolase inhibitors, primary screen, counter-screen for RBBP9 inhibitor project, biochemical, fluorescence polarization; recombinant Fam108B, FP-Rh probe fluorescence polarization; inhibition, % at 9.51 µM; hit rate 0.33% among 300,000;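 active = inhibition above the screen mean inhibition plus 3 SD, computed separately per campaign, cut at about 18% in these data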;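 also: inhibitors lower polarization as less probe binds the enzyme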
LYPLA2 counter: LYPLA2 inhibitors, primary screen, counter-screen for PME1 inhibitor project, biochemical, fluorescence polarization, FP-Rh probe ABPP. Acyl-protein thioesterase 2 (Homo sapiens), O95372. recombinant LYPLA2. inhibition, % at 5.9 µM. hit rate 0.38% among 320,000. AID 2177, 2009;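 active = inhibition above the screen-wide mean plus 3 SD, limit set per campaign, cut at about 26% in these data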
LYPLA1 inh: LYPLA1 inhibitors, primary screen, counter-screen for PME1 inhibitor project, biochemical, fluorescence polarization, FP-Rh probe ABPP. hit rate 0.16% among 320,000. inhibition, % at 5.9 µM. recombinant LYPLA1. Acyl-protein thioesterase 1 (Homo sapiens), O75608. AID 2174, 2009;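 active = inhibition above the mean of all tested compounds plus 3 SD, set per campaign, cut at about 14% in these data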;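 also: inhibitors block serine hydrolase probe labeling of LYPLA1 so polarization falls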
PAD4 FP conf: human PAD4 inhibitors, confirmation, biochemical, fluorescence polarization. shares compounds with PAD4 inh. recombinant PAD4, RCA probe fluorescence polarization. inhibition, % at 6.36 µM. hit rate 28% among 1,200;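 active = mean inhibition across replicates above the hit cutoff set by the earlier primary screen, cut at about 15% in these data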;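 also: inhibitors block active-site labeling by the probe so polarization falls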
A number is an active result; n = inactive; x = no result shown. An excerpt weighted towards active compounds, which were near 1.8% of everything screened.

SMILES	PME-1 inh	GSTO1 inh	PAD4 inh	Fam108B inh	LYPLA2 counter	LYPLA1 inh	PAD4 FP conf
CCC(=O)Oc1ccc(C(=O)Nc2cccc(C(=O)NC(C)(C)C)c2)cc1	n	n	115	n	n	n	n
O=C1CN(C(=O)COC(=O)CNC(=O)c2ccc(Cl)cc2)c2ccccc2N1	n	n	n	n	n	n	x
COc1ccccc1C(CNC(=O)C1CC(=O)N(Cc2ccccc2)C1)N1CCCC1 (stereo not drawn)	n	x	n	x	n	n	x
O=C(N/N=C/c1cn(-c2cccs2)nc1-c1ccccc1)c1ccccc1O	n	n	27	n	n	n	n
O=C(Cc1ccccc1[N+](=O)[O-])OCC(=O)c1ccccc1Br	x	x	n	x	x	x	x
Cc1ccc(/C(=N/Nc2nc3ccccc3s2)C2=C(O)c3ccccc3C2=O)cc1	n	n	42	n	n	n	17
CCOC(=O)c1ccc(S(=O)(=O)Nc2cc(C(=O)O)ccc2Cl)cc1	n	n	n	n	n	n	x
CCC(=O)N(Cc1cc(=O)[nH]c2ccccc12)c1ccccc1C	n	n	18	n	n	n	22
CCC(=O)Nc1ccc(C(=O)CN2C(=O)NC3(CCCCCC3)C2=O)cc1	n	x	30	x	n	n	n
Oc1ccc(/C=N/NC(=S)Nc2cccnc2)c(O)c1	n	n	n	n	n	n	x
Cc1ccc(NC(=O)CSc2nncc3ccccc23)cc1	n	n	16	n	n	n	n
CC(C)[C@H](N)c1nnc(SCC(=O)c2ccc(Cl)cc2)o1	n	n	15	n	n	n	n
COc1cccc2cc(C(=O)NC3CC(C)(C)NC(C)(C)C3)c(=O)oc12	n	n	79	n	n	n	n
CC(=O)c1ccc(Sc2nnnn2-c2ccccc2)c([N+](=O)[O-])c1	n	n	17	n	n	n	n
CCOC(=O)N1CCN(c2c(NCCN3CCCCC3CC)c(=O)c2=O)CC1 (stereo not drawn)	n	n	n	n	n	n	x
CC(=NC1CC1)c1c(-c2ccccc2)[nH]n(-c2nc3ccccc3s2)c1=O	n	n	n	n	n	n	x
CCN(c1ccccc1)c1cc2ccccc2c(=O)[nH]1	n	n	16	n	n	n	n
COC/C=C/C1=CC2=CC(=O)C(C)(OC(=O)c3cnc4ccccc4n3)C(=O)C2=CN1CC(C)C (stereo not drawn)	n	n	19	n	n	n	n
Cc1nc2ccccc2c(=O)n1/N=C/c1ccccc1	n	n	n	n	n	n	x
CCOC(=O)c1ccccc1NC(=O)c1ccccc1SC	n	n	n	n	n	n	x
COc1ccc(NC(=O)COC(=O)CCc2ccccc2)c(OC)c1	n	n	n	n	n	n	x
Cc1cc(OC(=O)N2CCOCC2)cc(C)c1Cl	n	n	n	n	n	n	x
C=C1c2cccc(C(F)(F)F)c2O[C@H](C(=O)OCC)[C@H]1OC	x	x	n	x	x	x	x
COc1ccc(S(=O)(=O)Nc2ccccc2C(=O)N2CCOCC2)cc1Cl	n	n	n	n	n	n	x
COc1ccc(OC)c(N(/C(N)=N/c2nc(C)cc(C)n2)S(=O)(=O)c2ccc(NC(C)=O)cc2)c1	n	n	n	n	n	n	x
CCCc1nnc(NC(=O)CSc2nc3ccccc3[nH]2)s1	n	n	n	n	n	n	x
O=C(NCc1ccccc1)C(=O)NCC1OCCN1S(=O)(=O)c1ccc([N+](=O)[O-])cc1 (stereo not drawn)	n	n	n	n	n	n	x
COCC(=O)N(CCc1ccc(OC)c(OC)c1)Cc1nc2ccccc2c(=O)[nH]1	n	n	22	n	n	n	n
COCC(=O)N(Cc1cc2ccc(C)cc2[nH]c1=O)c1ccc(OC)cc1	n	n	n	n	n	n	x
CC(=NC1CCCC1)c1c(C)[nH]n(-c2nc3ccccc3s2)c1=O	n	n	19	n	n	n	17
